PubChem BioAssay (NCI)
About 83,000 compounds went through this panel and 20% of them were active in at least one assay; those are over-represented in the sample as a whole.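 Method: cells in 96-well plates; compound added at one concentration; 48 h incubation; percent growth measured; values under 10 scored active.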 A number with no mark means an inactive call. Activity calls are given as the source filed them.

tested on: HL-60(TB) leukemia; assay: NCI-60 one-dose screen, 48 h (100 = growth as untreated, 0 = no growth, -100 = all killed); conditions: 10 µM unless noted

SMILES | growth
C1CCCCNCCC1 | 114%
CCC(C)Nc1ccc(NC(C)CC)cc1 (stereo not given) | 57.5%
O=C(Nc1ccccc1)Nc1ccc2cc3ccc(NC(=O)Nc4ccccc4)cc3nc2c1 | 50.9%
CC1=NN(c2ccc(S(=O)(=O)O)cc2Cl)C(=O)C1 | 143%
CCCCn1c(-c2ccc(-c3nc(-c4ccc(Cl)cc4)no3)cc2)nc(-c2ccccc2)c1-c1ccccc1 | 61.4%
CCn1cc(C(=O)O)c(=O)c2cc(F)c(N3CCN(S(=O)(=O)c4ccc(Cl)cc4)CC3)cc21 | 8.96% (active)
CCOc1nc(-c2ccccc2)cc2c(O)c(C(=O)NN)[nH]c(=O)c12 | 151%
O=C(Nc1nccs1)c1noc2ccccc12 | 95%
CC(=O)OCC1CCC(COC(C)=O)CC1 (stereo not given) | 85.5%
CN(C)CCCN=c1cc2c(=O)n(CCCN(C)C)c(=O)c3c(NCCCN(C)C)cc4c(O)n(CCCN(C)C)c(=O)c1c4c3-2 | 61.2%
COc1cc(/C=C/C(=O)c2ccc(Oc3ncnc4ccccc34)cc2)cc(OC)c1OC | 54.3%
COc1ccc2c(c1)CCCN2c1c2ccccc2nc2ccccc12 | 5.6% (active)
CC(=O)c1cc(Br)ccc1O | 101%
CC[N+](CC)(CCCC(C)[N+]1(Cc2ccccc2)C(C)=CC=C1C)Cc1ccccc1 (stereo not given) | 37.1%
Cc1nn(-c2cc(NC3CCC(O)CC3)c3c(=O)[nH]c(CCC(F)(F)F)cc3c2)c2c1C(=O)CC(C)(C)C2 (stereo not given) | 28%
O=C1CSC(c2ccccc2)N1c1ccccc1 (stereo not given) | 99.7%
O=C(Nc1cccnc1Nc1ccc(Cl)cc1)c1cn(Cc2cccc(Oc3ccccc3)c2)nn1 | 12.9%
O=c1cc(-c2ccccc2)[nH]c2ccccc12 | 45%
COc1ccccc1CNCCCN1C(=O)c2ccc3c4c(ccc(c24)C1=O)C(=O)N(CCCNCCCCN)C3=O | -42% (active)
S=c1[nH]c2cc(Cl)ccc2s1 | 97.4%

SMILES | growth
CCN(CC)CCNC(=O)c1ccc(-c2nc3ccc4[nH]ncc4c3c3c2CCCC3)cc1 | 67.9%
CN(C)CCCNC(=O)c1cncnc1Nc1ccc2c(ccn2Cc2cccc(F)c2)c1 | 93.3%
O=C1Nc2ccccc2C1(c1c[nH]c2ccccc12)c1c[nH]c2ccccc12 | 77.8%
COc1ccc2[nH]cc(-c3nc(-c4c[nH]c5c(Cl)nccc45)cs3)c2c1 | 36%
O=C1/C=C/[C@@H](O)[C@@H]2C[C@@H](O)C[C@H]2/C=C/CCC[C@H](CCO)O1 | 3.3% (active)
Cc1ccc(-c2nn(CC(=O)N3CCOCC3)c(N)c2C#N)cc1 | 103%
c1ccc(-c2cc3cc4ccccc4cn3c2)cc1 | 94.6%
COc1ccc(/C=C/C(=O)Nc2ccc(-c3nc4ccc(F)cc4s3)cc2)cc1 | 91.4%
CC(=O)c1c(O)c(C)c(O)c2c1OC1=CC(=O)C(C(C)=O)C(=O)C12C (stereo not given) | 45.4%
CC(=O)c1c(C)nc(SCC(=O)Nc2cccc(O)c2)n1-c1ccc(Cl)cc1 | 88.3%
COc1ccc(/C(C)=N/NC(=O)CSc2nc3ccccc3c(=O)n2Cc2ccc(S(N)(=O)=O)cc2)c(OC)c1 | 102%
COc1cccc(CC(C)=C(c2ccc(OCCN3CCCCC3)cc2)c2ccc(OCCN3CCCCC3)cc2)c1 | -57.5% (active)
COC1=C(C)C(=O)c2c(c(CCCl)c3n2CCC3O)C1=O (stereo not given) | 50.3%
Nc1ccc(Nc2nccc(-c3ccc4ccccc4c3)n2)cc1 | 21.2%
CCOC(=O)c1nn(-c2ccc(S(N)(=O)=O)cc2)c2nc(C)cc(=O)n12 | 101%
N/C(=N/N=C/c1ccccc1)N/N=C\c1ccccc1 | 44.2%
O=c1oc2ccc(Br)cc2c(=O)n1-c1ccc(F)cc1F | -1.95% (active)
COc1cccc(-c2nc3sccn3c2-c2ccnc(NCCNS(=O)(=O)c3cccc(Cl)c3)c2)c1 | 15.6%
CCOc1cccc(NC2=C(Br)C(=O)C(C)=C(C)C2=O)c1 | -12.5% (active)
N#Cc1c(NC(=O)NCc2ccccc2)sc2c1CCCCC2 | -8.46% (active)
